Shown are actives, neighbours in structure and some others; about 2.2% of the full set was active somewhere.
p47phox inh: blocks human p47phox regulatory protein of NADPH oxidases. P14598. p47phox/p22phox peptide binding, fluorescence polarization, 2 h. inhibition, % at 24.7 µM. 220,000 tested, 0.53% active;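 active means inhibition above about 30%, limit read from the data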
Target sequence (P14598 whole entry, looked up): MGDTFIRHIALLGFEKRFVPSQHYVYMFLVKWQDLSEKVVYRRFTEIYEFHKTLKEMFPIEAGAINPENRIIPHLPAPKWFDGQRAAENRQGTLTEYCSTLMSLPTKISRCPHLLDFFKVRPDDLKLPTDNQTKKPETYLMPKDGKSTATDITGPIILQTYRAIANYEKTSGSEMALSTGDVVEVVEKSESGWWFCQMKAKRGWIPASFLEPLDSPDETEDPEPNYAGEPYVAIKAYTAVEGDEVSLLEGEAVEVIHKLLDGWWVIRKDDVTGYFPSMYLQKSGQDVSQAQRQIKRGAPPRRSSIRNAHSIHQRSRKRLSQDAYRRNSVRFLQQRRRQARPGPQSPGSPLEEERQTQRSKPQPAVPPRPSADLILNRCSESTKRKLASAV
Autophagy mod: modulators of autophagy; 190,000 tested, 0.98% active; MEF GFP-LC3 puncta imaging; test concentration mostly 10 µM; calls only at 10 µM (by protocol);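 active means percentage of spot-positive cells more than 3 SD above its plate mean, without a fluorescence outlier flag or 80% toxicity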
Insulin prom up: MIN6 insulin promoter up-regulation; MIN6 insulin promoter-GFP reporter, high-content imaging; hits give high values; z-score at 5 µM; 190,000 tested, 0.3% active; AID 1625;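 active means z-score above 3 at 5 µM with at least 500 cells counted in the well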
Redox H2O2 prof: compounds producing H2O2 with reducing agent – biochemical, NIH compound library profiling, artefact control for MLSCN library redox annotation, primary screen | DTT-dependent redox cycling H2O2, phenol red/HRP absorbance; 100% = 100 µM peroxide control, 0% = buffer | activation, % at 10 µM | 200,000 tested, 0.03% active;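 active means activation of at least 50% relative to the plate's high and low controls in the primary single-dose screen; inactive means activation below 50%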;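 further: compound incubated with DTT at 0.8 mM final as the reducing agent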
Efa HMGR inh: blocks class II HMG-CoA reductase of Enterococcus faecalis; purified E. faecalis HMGR, NADPH absorbance 340 nm kinetic; inhibition, % at 10 µM; 190,000 tested, 0.41% active; AID 1066;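 active means inhibition above a set limit, the median over all tested compounds plus 3 SD, cut at about 9.5% in these data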;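 further: enzyme runs in reverse so mevalonate oxidation gives rising NADPH absorbance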
Arbovirus anti: antivirals against arbovirus infection; arbovirus infection cell-based antiviral screen; inhibition, % at 10 µM; 200,000 tested, 0.37% active; AID 1251; in the data active means inhibition above about 30%
A number is an active result; – = inactive; ? = inconclusive; · = not tested or not shown; + = active, no number.

SMILES | p47phox inh | Autophagy mod | Insulin prom up | Redox H2O2 prof | Efa HMGR inh | Arbovirus anti
Cc1ccc(Nc2nc(=O)c3cccnc3s2)cc1 | – | – | – | – | – | –
Cn1c(=O)c2c(nc(NCCOc3ccc(C(C)(C)C)cc3)n2C)n(C)c1=O | – | – | – | – | 13 | –
Cc1cccc(C)c1NC(=O)Cn1nnc(-c2ccc(N3CCOCC3)cc2)n1 | – | – | – | – | – | –
N#CC(C(=O)Nc1ccccc1)=C1Nc2ccccc2N1 | – | – | – | – | – | –
CSc1sc(C(=O)N(C)C)c2c1S(=O)(=O)N(C)c1ccccc1-2 | – | · | – | · | · | ·
COc1ccccc1N(Cc1cc(=O)[nH]c2ccccc12)C(=O)c1ccc([N+](=O)[O-])cc1 | – | · | – | · | · | ·
Cc1cc(-c2n[nH]c(=S)n2Cc2ccccc2)cs1 | 41 | – | – | – | – | –
CCOC(=O)/C=c1\s/c(=C\c2ccc3cc(OC)ccc3c2)c(=O)n1CC(=O)NCC1CCCO1 (centres undefined) | – | + | – | – | – | –
Cc1ccc(NC(=O)N2CCCC2C(=O)Nc2ccc(-n3cnnn3)c(C)c2)cc1 (centres undefined) | – | – | – | – | 9.7 | –
Cc1ccc(-n2c(CSc3nc(C)cc(C)n3)nnc2SCC(=O)Nc2nccs2)cc1 | 36 | · | – | · | · | ·
N#Cc1c(-c2ccccc2Cl)cc(-c2ccccc2)[nH]c1=S | – | – | – | – | – | –
CCNc1nc(NC(C)(C)C)nc(SCC(N)=O)n1 | – | – | – | – | – | –
Nc1nc(SCc2ccccc2Cl)nc2nc3c(cc12)CCCC3 | – | – | – | – | – | –
O=C(COc1ccc(Cl)cc1[N+](=O)[O-])N1CCCCCC1 | – | – | – | – | – | –
O=C(Cn1c(NCCO)nc2ccccc21)NCC1CCCO1 (centres undefined) | – | + | – | – | – | –
CN(C)c1ccc(/C=C/c2ccc3ccccc3[n+]2C)cc1 | – | + | ? | – | – | –
O=C(O)c1cccc(NC(=S)NC(=O)c2ccc(-c3ccc(Cl)cc3)o2)c1 | – | – | – | – | – | 35
CCCCNC(=O)C1CC(=O)N(C2CCCCC2)C1 (centres undefined) | – | – | 3 | – | – | –
CCOCCCNC(=O)c1cc(C)nn1-c1ccccc1 | – | – | – | – | – | –
Cc1ccc2[nH]c3c(N4CCN(Cc5ccccc5)CC4)ncnc3c2c1 | – | – | · | – | – | –
C=CCN1C(=O)/C(=C\C=C2\N(C)c3ccccc3C2(C)C)SC1=S | – | + | · | – | – | –
Cc1ccc(-n2ncc(C(=O)Nc3cc(Cl)ccc3Cl)c2C2CCNCC2)cc1 | – | + | – | – | – | –
N#C/C(=C\Nc1ccc2cn[nH]c2c1)c1nc(-c2ccccc2)cs1 | – | – | – | – | – | –
Cc1cc(-c2ccccc2)nc2oc(C(=O)NN)c(N)c12 | 47 | · | – | · | · | ·
COCCCNC(=O)/C(C#N)=c1\s/c(=C\c2ccccc2OC(F)F)c(=O)n1CCCOC | – | – | – | – | – | –
SMILES | p47phox inh | Autophagy mod | Insulin prom up | Redox H2O2 prof | Efa HMGR inh | Arbovirus anti
O=C(NC(=S)Nc1ccccc1)c1cncc(C#Cc2ccccc2)c1 | – | · | – | · | · | ·
COc1ccc(Nc2nc3cc(C)ccc3cc2C#N)c(OC)c1 | – | + | – | – | – | –
COc1ccc(-n2c(Cc3cccn3C)nnc2SCC(=O)Nc2cccc(Cl)c2)cc1 | – | · | – | – | – | 36
Cc1ccc(C2(C)NC(=O)N(CC(=O)Nc3c(C)n(C)n(-c4ccccc4)c3=O)C2=O)cc1 (centres undefined) | – | – | – | – | 13 | –
COc1ccc2nc(N3C(=O)CNC3=S)sc2c1 | – | · | · | · | · | ·
CCCn1c2c(c(O)c(C(=O)Nc3nc(C)cs3)c1=O)CCCC2 | – | – | – | – | – | –
COc1ccc(NC(=O)c2cccnc2Nc2ccc(OC)cc2)cc1 | – | – | – | – | – | –
CCOc1ccc(NC(=O)Nc2cc(-c3ccccc3)sc2C(=O)OC)cc1 | – | – | – | – | – | 34
N#Cc1c(SCc2cccc(Cl)c2)sc(C(=O)c2ccccc2)c1N | – | – | – | – | – | 48
COc1ccc2oc3cc(C)[n+]([O-])c(-c4ccc(C)cc4)c3c2c1 | – | – | – | – | – | 46

Screens as filed in PubChem.
